# Platelet DG rel – platelet dense granule release activity; human platelet-rich plasma, SFLLRN dense granule ATP release, luminescence; inhibition, %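 (compounds screened at 7.5 µM in platelet-rich plasma)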; 0.22% of 300,000 active; AID 1663;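 active = mean replicate score, as percent of positive control, at or above 50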
# aSyn UTR inh – 5' untranslated region of α-synuclein, MLPCN primary screen; alpha-synuclein 5'UTR reporter, inhibitor activity; 0.82% of 300,000 active; inhibition, % (tested at 7.5 µM); in the data active = inhibition above about 60%;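 note: H4 neuroglioblastoma cells stably carrying SNCA 5'UTR luciferase fusion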
# HIF act – HIF pathway transcriptional activation. U2OS HRE-luciferase reporter, luminescence; normalized: DMSO 0%, desferrioxamine 100%. activation, % at 7.5 µM (by protocol). 0.32% of 300,000 active. AID 1910;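 active = mean activation of at least 10% of the iron chelator positive control signal, with at least half of replicates also reaching 10%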
# Wee1 stabilizer – inhibitors of human Wee1 degradation | P30291 | HeLa Luc-Wee1K328M stability, luciferase luminescence; 100% = proteasome inhibitor MG132 effect | reporter increase, % at 5 µM | 1.2% of 220,000 active | AID 1321;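 active = activation above the mean of all tested compounds plus 3 SD, set per screening run, cut at about 8.8% in these data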;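 note: cells exposed to compound for 20 h before luminescence read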
# Target sequence (P30291 whole entry K328M): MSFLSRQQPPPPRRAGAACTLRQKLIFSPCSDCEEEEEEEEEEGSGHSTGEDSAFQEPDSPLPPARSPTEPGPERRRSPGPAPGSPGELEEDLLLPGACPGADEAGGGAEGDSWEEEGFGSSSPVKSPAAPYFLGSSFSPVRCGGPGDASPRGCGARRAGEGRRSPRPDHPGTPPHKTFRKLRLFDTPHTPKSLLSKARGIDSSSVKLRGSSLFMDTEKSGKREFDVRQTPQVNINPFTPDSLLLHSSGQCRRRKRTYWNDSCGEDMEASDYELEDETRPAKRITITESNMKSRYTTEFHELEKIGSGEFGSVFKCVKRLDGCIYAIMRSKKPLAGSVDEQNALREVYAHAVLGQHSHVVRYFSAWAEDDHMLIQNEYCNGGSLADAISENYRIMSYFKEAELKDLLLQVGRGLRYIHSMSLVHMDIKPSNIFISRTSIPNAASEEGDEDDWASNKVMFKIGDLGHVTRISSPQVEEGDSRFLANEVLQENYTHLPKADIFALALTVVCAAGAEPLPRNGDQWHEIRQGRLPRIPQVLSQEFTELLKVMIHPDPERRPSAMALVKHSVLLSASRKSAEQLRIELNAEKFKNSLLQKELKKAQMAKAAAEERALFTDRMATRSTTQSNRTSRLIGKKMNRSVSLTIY
# KLF5 inh – suppresses KLF5 promoter-driven expression; DLD-1 KLF5 promoter-luciferase reporter, luminescence; inhibition, % at 5 µM; 0.23% of 290,000 active;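 active = inhibition above a per-plate limit of that plate's mean compound inhibition plus 3 SD, cut at about 60% in these data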;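 note: higher means less KLF5 promoter-driven luciferase light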
# A number is an active result; i = inactive; nt = not tested or not shown. Hits are enriched below; roughly 2.1% of the tested compounds scored in any of these assays.
SMILES,Platelet DG rel,aSyn UTR inh,HIF act,Wee1 stabilizer,KLF5 inh
C#CCOc1cc(C2C3=C(COC3=O)Nc3cc4c(cc32)OCO4)ccc1OC (stereo unspecified),i,77.8,i,i,i
CC1Oc2cc3c(-c4c(O)cc(O)c5c(O)c6c(cc45)OC(C)C(C)C6=O)c(O)cc(O)c3c(O)c2C(=O)C1C (stereo unspecified),i,87.0,i,i,i
CC12CC[C@H]3[C@@H](CCC4(O)C[C@H](O)CCC34/C=N/NC(=O)c3ccccc3[N+](=O)[O-])C1(O)CCC2C1=CC(=O)OC1 (stereo partly specified),i,117.3,i,nt,i
CCOc1ccc(NC(=O)c2c(O)[nH]c(=O)[nH]c2=O)cc1,56.3,i,i,nt,nt
O=S(=O)(NC1CCCCC1)OCC(Cl)(Cl)Cl,i,i,i,nt,i
CCOC(=O)c1c(C)n(CCOC)c2ccc(O)cc12,i,i,i,9.0,i
CCOC(=O)c1c(C)n(CCN2CCN(C)CC2)c2ccc(OC)cc12,i,i,i,i,i
CCN1CCN(c2ccc([N+](=O)[O-])cc2C=C2C(=O)NC(=O)NC2=O)CC1,i,i,24.2,i,i
Cc1nc2cc(-c3ccccc3)nn2c(C)c1CCC(=O)N1CCC2(CC1)OCCO2,i,79.3,i,i,i
CCc1cc(=O)oc2cc(OCC(=O)N3C[C@H]4C[C@@H](C3)c3cccc(=O)n3C4)c(Cl)cc12,i,i,i,nt,i
c1cncc(C2Nc3cccc4cccc(c34)N2)c1,i,i,i,11.5,i
CCOP(=O)(OCC)C(C)(C)NC(=O)C(Cl)(Cl)Cl,i,i,i,i,i
CC(=O)O[C@@]12CO[C@@H]1C[C@H](O)[C@@]1(C)C(=O)[C@H](O)C3=C(C)[C@@H](OC(=O)[C@H](O)[C@@H](NC(=O)c4ccccc4)c4ccccc4)C[C@@](O)([C@@H](OC(=O)c4ccccc4)C12)C3(C)C (stereo partly specified),i,114.0,i,nt,i
O=C(COc1ccc(Cl)cc1)N(c1ccc(Cl)cc1)C1CN2CCC1CC2 (stereo unspecified),i,i,i,i,i
C=C1C(=O)O[C@@H]2C[C@@H](C)[C@@H]3C=CC(=O)[C@@]3(C)[C@@H](OC(=O)CC(=O)O[C@H]3[C@@H]4C(=C)C(=O)O[C@@H]4C[C@@H](C)[C@@H]4C=CC(=O)[C@]43C)[C@H]12,i,116.1,i,nt,nt
CCCc1c(C)nc(-c2ccc(C)cc2)nc1OC(=O)N(C)C,i,i,i,i,i
Cc1nc2ncnn2c(C)c1CCC(=O)N1CCC2(CC1)OCCO2,i,i,i,i,i
NC1=Nc2ccccc2Oc2ccccc21,i,i,i,10.2,i
COC(=O)C1=C(c2cc3ccccc3o2)C[C@@H]2CC[C@H]1N2C(=O)NCc1ccccc1,i,i,i,nt,nt
CCCCCn1c(=O)c(C(=O)Nc2cnccn2)c(O)c2ccccc21,i,98.1,i,i,i
Nc1ccccc1C(=O)OCc1ccc([N+](=O)[O-])cc1,i,i,i,i,i
Cc1ccc(C[n+]2c(-c3ccc(C)cc3)cc(-c3ccc(C)cc3)cc2-c2ccc(C)cc2)cc1,i,95.2,i,nt,nt
COc1ccc(NC(=O)c2cn(CCC#N)nc2-c2cccc(Br)c2)cc1,i,i,i,nt,i
CCOP(=O)(C#CC(C)(C)C)C1(O)CCCCC1 (stereo unspecified),i,i,97.9,i,i
CN1C(=O)CN=C(c2ccccc2)c2cc(Cl)ccc21,nt,nt,nt,i,i
SMILES,Platelet DG rel,aSyn UTR inh,HIF act,Wee1 stabilizer,KLF5 inh
CCCCCn1c(=O)c(C(=O)Nc2ccccc2S(N)(=O)=O)c(O)c2ccccc21,i,68.8,i,i,i
NC(N)=N/N=C/c1ccc(N(c2ccccc2)c2ccccc2)cc1,i,137.8,i,nt,i
COc1ccc(N2CCN(CCCN)CC2)cc1,63.2,i,i,i,i
CC(C)(C)c1ccc(CSc2cnn(C(C)(C)C)c(=O)c2Cl)cc1,i,100.8,i,nt,i
O=C(C[N+]12CCC(CC1)C(CO)C2)c1ccc(Br)cc1 (stereo unspecified),i,i,i,nt,i
O=C1/C(=C\c2ccccc2)C2OCC=C3CN4CCC56c7ccccc7N1C5C2C3CC46 (stereo unspecified),i,i,i,i,i
CC(C)c1ccccc1OCC(=O)N1CCCN(C)CC1,i,i,i,nt,i
CNC(=O)Nc1ccc(C(=O)N/N=C\C23CC[C@@H](O)CC2(O)CC[C@@H]2[C@@H]3CCC3(C)C(C4=CC(=O)OC4)CCC23O)cc1 (stereo partly specified),i,i,i,i,i
C=CC1CN2CCC1CC2C(OC(C)=O)c1ccnc2ccc(OC)cc12 (stereo unspecified),i,i,i,i,i
O=C1NC(=O)C(=Cc2ccc3c(c2)OCO3)C(=O)N1,i,i,i,9.1,i
O=S1(=O)N(Cc2ccc(F)cc2)CCCN1Cc1ccccc1Cl,i,i,i,nt,i
O=C1NC(=O)C(=Cc2ccc(N3CCOCC3)cc2)C(=O)N1,i,i,i,i,i
C[C@]12CC[C@H]3C(CCC4(O)CC(O)CC[C@]34C=O)C1=CC[C@H]2c1ccc(=O)oc1 (stereo partly specified),i,81.5,i,nt,i
O=C(C1CC(c2ccc(F)cc2)=NO1)N1CCC2(CC1)OCCO2 (stereo unspecified),i,i,i,i,i
CC(=O)N1CCN(c2ccc([N+](=O)[O-])cc2C=C2C(=O)NC(=O)NC2=O)CC1,i,i,i,i,i
COc1ccc(O)c(CN2CCCC(C(=O)c3ccccc3SC)C2)c1 (stereo unspecified),i,i,i,i,i
CC(=O)O[C@H]1C(=O)[C@@]2(C)C([C@H](OC(=O)c3ccccc3)[C@]3(O)C[C@H](OC(=O)[C@H](O)[C@@H](NC(=O)Cc4ccccc4)c4ccccc4)C(C)=C1C3(C)C)[C@]1(OC(C)=O)CO[C@@H]1C[C@@H]2O (stereo partly specified),i,93.4,i,nt,i
NC1CCCCC1N=Cc1c(O)n(Cc2ccc(F)cc2)c(=O)[nH]c1=O (stereo unspecified),i,i,i,i,i
O=c1[nH]c(=O)n(Cc2ccc(F)cc2)c(O)c1C=NCC1CCCO1 (stereo unspecified),i,i,i,8.9,i
CCCCCCCn1c(=O)c(C(=O)Nc2cnccn2)c(O)c2ccccc21,i,i,i,i,i
C1=C(CCNCc2ccccc2)CCCC1,i,i,i,9.3,i
O=C(C1CC(c2ccc(Cl)c(Cl)c2)=NO1)N1CCC2(CC1)OCCO2 (stereo unspecified),i,i,i,9.8,i
CC(C)[C@]12O[C@H]1[C@@H]1O[C@]13[C@]1(O[C@H]1C[C@H]1C4=C(CC[C@@]13C)C(=O)OC4)[C@@H]2O,i,124.0,i,i,104.4
CC12CC[C@H]3[C@@H](CCC4(O)C[C@H](O)CCC34/C=N/NC(=O)Cc3ccccc3)C1(O)CCC2C1=CC(=O)OC1 (stereo partly specified),i,i,i,i,i
